The target of experiment [1] is Aldehyde dehydrogenase, mitochondrial (Homo sapiens) (UniProt P05091). As to the kind of experiment: qHTS for Inhibitors of the Aldehyde Dehydrogenase Family (ALDH2) Primary screen (AID 2061308). Also: nearly all actives have a fitted effect of over 55% in size. On the technique in general: In qHTS, concentration-response curves come from the screen itself.
Experiment [2] deals with Retinaldehyde dehydrogenase 3 (Homo sapiens) (UniProt P47895). As to the kind of experiment: qHTS for Inhibitors of the Aldehyde Dehydrogenase Family (ALDH1A3) Primary screen (AID 2061315).

Inconclusive results are not listed. Where a call stands in place of a potency, no number is given. Calls of active or inactive are those of the source. Calls follow the shape of the dose curve; as a rule, active = well fitted curve in the direction sought with a large enough effect; inconclusive = small, poorly fitted or top-dose-only effect, or another doubt; inactive = no such curve, though single readings can be large; an effect the other way counts as inactive or inconclusive.

`Cc1c(P(=S)(c2ccccc2)c2ccccc2)[n+]2ccccc2n1CCc1ccccc1`: the Potency result in experiment [1] and in experiment [2] was “inactive” throughout.
For the molecule `Cc1cc(C)n2ncc(C(=O)Nc3ccccc3Sc3ccccc3)c2n1`, the Potency entry in experiment [1] and in experiment [2] was “inactive” each time.
In the case of `CC(=O)Nc1sc2cnccc2c1-c1nc2ccccc2s1`, the Potency result in experiment [1] and in experiment [2] was “inactive” each time.
Regarding `Cc1ccc(OCCn2c(CCN[S+](=O)([O-])C3CCCCC3)nc3ccccc32)cc1`, the Potency result in experiment [1] and in experiment [2] was “inactive” each time.
As to `O=C1CCc2cc(S(=O)(=O)Nc3cccc(Cl)c3)ccc2N1`, the Potency entry in experiment [1] and in experiment [2] was “inactive” each time.
On to `COc1ccc(S(=O)(=O)N2CCN(S(=O)(=O)c3c(F)cccc3F)CC2)cc1`, for which the Potency result in experiment [1] and in experiment [2] was “inactive” each time.
In the case of `CCCCN(C)C(=O)Cn1nc(-c2cncnc2)ccc1=O`, the Potency entry in experiment [1] and in experiment [2] was “inactive” each time.
In the case of `N#Cc1c(-c2cc(C(F)(F)F)cc(C(F)(F)F)c2)no[n+]1[O-]`, the Potency entry in experiment [1] and in experiment [2] was “inactive” throughout.
In the case of `CCOc1ccc(CCNC(=O)c2cc3sccc3n2CCN2CCOCC2)cc1OCC`, the Potency entry in experiment [1] and in experiment [2] was “inactive” each time.
Regarding `O=S(=O)(NCCCCCNS(=O)(=O)c1c(F)cccc1F)c1ccc2c(c1)OCCO2`, the Potency result in experiment [1] and in experiment [2] was “inactive” throughout.
Turning to `c1csc(CNc2ncnc3ccc(-c4ccc5c(c4)OCCO5)cc23)c1`, the Potency result in experiment [1] and in experiment [2] was “inactive” throughout.
`Cc1cc(C)nc(NC(=S)N2CCN(c3cc(Cl)c(Cl)c(Cl)c3)CC2)c1`: the Potency entry in experiment [1] and in experiment [2] was “inactive” in each case.
Regarding `COc1cccc(-c2csc3ncnc(Sc4nnnn4C)c23)c1`, the Potency result in experiment [1] and in experiment [2] was “inactive” each time.
Regarding `Cc1ccc(NC(=O)CN2C(=O)N/C(=C\c3cccn3-c3cccc(C(=O)O)c3)C2=O)cc1`, the Potency entry in experiment [1] and in experiment [2] was “inactive” in each case.
For `CC(=O)Nc1sc2c(c1-c1nc3ccccc3s1)CCCN(C(C)C)C2`, the Potency result in experiment [1] and in experiment [2] was “inactive” each time.
For the molecule `c1coc(-c2ccc3ncnc(NCc4cccs4)c3c2)c1`, the Potency result in experiment [1] and in experiment [2] was “inactive” each time.
Turning to `c1nc(NCCCN2CCOCC2)c2cc(-c3ccc4c(c3)OCO4)ccc2n1`, the Potency result in experiment [1] and in experiment [2] was “inactive” in each case.
For the molecule `CC(=O)Nc1cccc(S(=O)(=O)N2CCN(S(=O)(=O)c3c(F)cccc3F)CC2)c1`, the Potency entry in experiment [1] and in experiment [2] was “inactive” each time.
On to `CCOC(=O)c1nn(-c2ccccc2)c(=O)c2c(N)scc12`, for which the Potency result in experiment [1] and in experiment [2] was “inactive” each time.
On to `CC(=O)c1cccc(-c2ccc(-c3nc4ccccc4c(=O)[nH]3)o2)c1`, for which the Potency entry in experiment [1] and in experiment [2] was “inactive” throughout.
For `CC(O)c1ccc(-c2ccc3ncnc(NCCc4cnc[nH]4)c3c2)o1` (stereo not given), the Potency result in experiment [1] and in experiment [2] was “inactive” in each case.
`CCC(C)/C=C(C)/C=C/C1=CC2=CC(=O)C(C)(O)C(OC(C)=O)C2CO1` (stereo not given): the Potency entry in experiment [1] and in experiment [2] was “inactive” each time.
Consider `O=S(=O)(c1ccc2c(c1)OCCO2)N1CCN(S(=O)(=O)c2ccc3c(c2)OCCO3)CC1`, for which the Potency result in experiment [1] and in experiment [2] was “inactive” each time.
Turning to `CC(C)c1ccccc1-c1nc(NCc2ccc(-c3cccnc3)cc2)c2sccc2n1`, the Potency entry in experiment [1] and in experiment [2] was “inactive” in each case.
`O=C(Nc1ccc2sccc2c1)Nc1nnc(-c2cccnc2)s1`: the Potency result in experiment [1] and in experiment [2] was “inactive” each time.
For `CC(=O)Nc1ccc(S(=O)(=O)N2CCN(S(=O)(=O)c3c(F)cccc3F)CC2)cc1`, the Potency result in experiment [1] and in experiment [2] was “inactive” each time.
For the molecule `CCCc1cc(C)n(C)c(=O)c1CN(C)C(=O)c1cc(-c2ccc(N3CCN(C(C)C)CC3)nc2)cc2c1cnn2C(C)C`, the Potency result in experiment [1] and in experiment [2] was “inactive” in each case.
Regarding `Cc1cccc(-c2[nH]c(Cc3cccc(C(N)=O)c3)nc2-c2ccc3nccnc3c2)n1`, the Potency entry in experiment [1] and in experiment [2] was “inactive” throughout.
In the case of `O=S(=O)(c1ccc(F)cc1)N1CCN(S(=O)(=O)c2ccc3c(c2)OCCO3)CC1`, the Potency entry in experiment [1] and in experiment [2] was “inactive” each time.
On to `Cc1cc(NC(=O)Nc2nnc(C3CCCCC3)s2)ccc1F`, for which the Potency result in experiment [1] and in experiment [2] was “inactive” each time.
For `O=[S+]([O-])(c1ccc2c(c1)OCCO2)N1CCN([S+](=O)([O-])c2ccc(F)cc2Cl)CC1`, the Potency result in experiment [1] and in experiment [2] was “inactive” each time.
In the case of `Cc1ccc([S+](=O)([O-])n2cc(Cc3ccc(-c4ccccc4)cc3)c3ccccc32)cc1`, the Potency entry in experiment [1] and in experiment [2] was “inactive” in each case.
In the case of `COc1ccc(-c2nnc3n2N=C(c2ccc(OC)c(OC)c2)CS3)c(OC)c1`, the Potency result in experiment [1] and in experiment [2] was “inactive” throughout.
Regarding `Cc1cccc(CNc2ncnc3ccc(-c4cccc(C)c4)cc23)c1`, the Potency result in experiment [1] and in experiment [2] was “inactive” in each case.
With `CCCCCNc1oc(-c2cccc3ccccc23)nc1C#N`, the Potency result in experiment [1] and in experiment [2] was “inactive” throughout.
With `Cc1ccc(C(=O)Nc2ccccc2C(=O)Nc2nc(-c3ccccc3)cs2)cc1`, the Potency result in experiment [1] and in experiment [2] was “inactive” each time.
With `CC(C)Oc1cccc(-c2ccnc(N3CCC(C(N)=O)CC3)n2)c1`, the Potency entry in experiment [1] and in experiment [2] was “inactive” each time.
For `CC(C)(C)OC(=O)N[C@@H](Cc1ccc(O[S+](=O)([O-])c2cccc3cnccc23)cc1)C(=O)N1CCN(c2ccccc2)CC1`, the Potency entry in experiment [1] and in experiment [2] was “inactive” in each case.
Regarding `Cc1cc(C)n2ncc(C(=O)Nc3ccc(Br)cc3)c2n1`, the Potency entry in experiment [1] and in experiment [2] was “inactive” in each case.
`O=C1CCc2cc(S(=O)(=O)Nc3cccc4ccccc34)ccc2N1`: the Potency entry in experiment [1] and in experiment [2] was “inactive” throughout.
